“And” between values parts separate entries of the source, which are not always exact repeats. Equal entries are not always repeated. Inconclusive results are not listed. A call without a number means that no potency is given here. A number with no mark means an inactive call. The source made the active and inactive calls. Calls come from the whole dose curve.
Potency is the fitted concentration of half-maximal effect.

A short description of the assay: Cytotoxicity counterscreen for inhibitors of SARS-CoV-2 cell entry (AID 1645845). Note: nearly all actives have a fitted effect of over 50% in size. The note with it: cell viability (SARS-CoV-2 entry assay cells); series mostly up to 57.1 µM. An excerpt:
Assay Provider: Wei Zheng, Ph.D.
National Center for Advancing Translational Sciences, National Institute of Health, Rockville, MD.
SARS-CoV-2 spike protein, within the viral envelope, mediates viral attachment and infection of host cells. The SARS-CoV-2 spike protein specifically binds to the host receptor ACE2 (Angiotensin-converting enzyme 2). This interaction promotes endocytosis of the viral particle, additional events lead to viral-host cell membrane fusion and release of the viral contents, allowing viral replication.
While SARS-CoV-2 requires BSL-3 facilities for live virus work, pseudo-typed partices (PP) that incorporate SARS-CoV-2 spike proteins without replication elements could facilitate studies on viral entry mechanisms in a BSL-2 setting. This PP cell entry assay could also enable screening of small molecule compound libraries in BSL-2 setting to identify inhibitors of SARS-CoV-2 cell entry. To eliminate false positive compounds, ATP content cytotoxicity assay was screened in the same cell line.
SEQUENCE No. (e.g., 1, 2, 3, etc.); […] (e.g., Cells, Incubation, Reagent, etc.); VALUE and DESCRIPTION.
1. Cells. Seed 1500 HEK293-ACE2 cells (Expi293F with stable expression of human ACE2) in 2 uL/well media (DMEM, 10% FBS, 1x L-glutamine, 1x Pen/Strep, 1 ug/ml puromycin) in white 1536-well assay plates (Greiner #782073).
2. Incubation. Incubate at 37 C with 5% CO2 overnight (~16 h).
3. Compounds. Dispense 23 nL/well compounds in DMSO via pin transfer.
4. Incubation. Incubate for 1 h at 37C 5% CO2.
5. Reagent. Dispense 2 uL/well of media (DMEM, 10% FBS, 1x L-glutamine, 1x Pen/Strep, 1 ug/ml puromycin).
6. Incubation. Incubate at for 48h at 37C 5% CO2
7. Reagent. Dispense 4 uL/well of ATPLite 1step luminescence assay reagent (PerkinElmer #6016739).
8. Incubation. Incubate for 15 min at room temperature.
9. Detection. Read luminescence signal (Viewlux plate reader, PerkinElmer). Data was normalized with wells containing cells as 100%, and wells without cells (media only control) as 0%.
In general terms: A counterscreen serves to expose hits that act by an unwanted route or on another target.
For the compound `Cc1cccc(C)c1NC1=NCCCS1`, the Potency result is “inactive”.

Regarding `NCCC(O)(P(=O)(O)O)P(=O)(O)O`, the Potency entry was “inactive”.

Turning to `CNCCCC1c2ccccc2C=Cc2ccccc21`, the Potency result is “inactive”.

As for `CCC(C)(C)C(=O)O[C@H]1C[C@@H](C)C=C2C=C[C@H](C)[C@H](CC[C@@H]3C[C@@H](O)CC(=O)O3)[C@H]21`, the Potency result was “inactive”.

For the compound `FC(F)(F)c1cccc(C2=CCN(CCc3ccc4ccccc4c3)CC2)c1`, the Potency result was “inactive”.

As for `NN=C(N)N`, the Potency entry is “inactive”.

Take `CNCCc1ccccn1`: the Potency result was “inactive”.

Consider `N[C@@H]1C[C@H]1c1ccccc1`, for which the Potency result is “inactive”.

For the compound `CCN(CCO)CCCC(C)Nc1ccnc2cc(Cl)ccc12` (stereo not given), the activity change, negative = cytotoxicity was -4.65% [at 5.25 µM] and -23.5% [at 5.25 µM].

Consider `COC[C@H]1OC(=O)c2coc3c2[C@@]1(C)C1=C(C3=O)C2CCC(=O)[C@@]2(C)C[C@H]1OC(C)=O` (stereo not given in full), for which the Potency entry is “inactive”.

With `OCCOc1ccccc1`, the Potency result was “inactive”.

Regarding `Nc1nc(F)nc2c1ncn2[C@@H]1O[C@H](CO)[C@@H](O)[C@@H]1O`, the Potency result is “inactive”.

Consider `CC(=O)OCC(CCn1cnc2cnc(N)nc21)COC(C)=O`, for which the Potency entry is “inactive”.

Consider `CCn1cc(C(=O)O)c(=O)c2ccc(C)nc21`, for which the Potency entry is “inactive”.

With `O=C1NC(c2ccccc2)(c2ccccc2)C(=O)N1COP(=O)(O)O`, the Potency result was “inactive”.

With `CNCC(O)c1ccc(O)cc1` (stereo not given), the Potency entry is “inactive”.

In the case of `O=C1Cc2cc(CCN3CCN(c4nsc5ccccc45)CC3)c(Cl)cc2N1`, the Potency result is “inactive”.

For the compound `Cc1cccc(Nc2ccncc2S(=O)(=O)NC(=O)NC(C)C)c1`, the Potency result is “inactive”.

In the case of `Nc1nnc(-c2cccc(Cl)c2Cl)c(N)n1`, the Potency result was “inactive”.

On to `NCC(CC(=O)O)c1ccc(Cl)cc1` (stereo not given), for which the activity change, negative = cytotoxicity was 1.92% [at 0.702 µM].

For the compound `CN(C)CCOC(c1ccc(Cl)cc1)c1ccccn1` (stereo not given), the Potency result was “inactive”.

Take `Clc1ccc2c(c1)C(N1CCNCC1)=Nc1ccccc1O2`: the Potency result was “inactive”.

Consider `CN1CCN(CCCN2c3ccccc3Sc3ccc(Cl)cc32)CC1`, for which the Potency entry is “inactive”.

In the case of `NC12CC3CC(CC(C3)C1)C2`, the Potency entry was “inactive”.

Regarding `Nc1nc(=S)c2[nH]cnc2[nH]1`, the Potency is 7.94 µM (active).

For `CNC1(C)C2CCC(C2)C1(C)C` (stereo not given), the Potency entry was “inactive”.

On to `CN(C)[C@@H]1C(=O)C(C(N)=O)=C(O)[C@@]2(O)C(=O)C3=C(O)c4c(O)ccc(Cl)c4[C@@H](O)[C@H]3C[C@@H]12`, for which the Potency entry is “inactive”.

With `C#C[C@]1(O)CC[C@H]2[C@@H]3CCC4=Cc5oncc5C[C@]4(C)[C@H]3CC[C@@]21C`, the Potency result is “inactive”.

For `CC(C)C1CCC(C(=O)N[C@H](Cc2ccccc2)C(=O)O)CC1` (stereo not given in full), the Potency result is “inactive”.

On to `O=C(OC1C[C@H]2CC[C@@H](C1)[N+]21CCCC1)C(O)(c1ccccc1)c1ccccc1` (stereo not given in full), for which the Potency entry was “inactive”.

Regarding `CC1=NS(=O)(=O)c2cc(Cl)ccc2N1`, the Potency result was “inactive”.

On to `Cc1ccsc1C(=CCCN1CCC[C@@H](C(=O)O)C1)c1sccc1C`, for which the Potency entry was “inactive”.

Turning to `CN(C)CCC=C1c2ccccc2CCc2ccccc21`, the Potency entry was “inactive”.

With `Nc1nc(N)c2nc(-c3ccccc3)c(N)nc2n1`, the Potency result was “inactive”.

Take `O=[N+]([O-])c1cc([As](=O)(O)O)ccc1O`: the Potency result is “inactive”.

With `Cc1ncc(CNC(=O)N(CCCl)N=O)c(N)n1`, the Potency entry is “inactive”.

Take `CN(C)c1nc(N(C)C)nc(N(C)C)n1`: the Potency entry is “inactive”.

Consider `Cc1cc2c(s1)Nc1ccccc1N=C2N1CCN(C)CC1`, for which the Potency entry was “inactive”.

`CC1(C)S[C@@H]2[C@H](NC(=O)[C@H](N)c3ccccc3)C(=O)N2[C@H]1C(=O)O`: the Potency result is “inactive”.

In the case of `CNCC[C@@H](Oc1ccccc1C)c1ccccc1`, the Potency entry is “inactive”.

For the origin of these results see PubChem BioAssay (NCATS).
